Laboratory results as given in PubChem BioAssay (EPA / NIEHS).
Calls of active or inactive are those of the source. The calls were made as follows: active = hit-call score of the fitted dose curve at least 0.9, where 1 is the maximum; inactive = score below 0.9.

Tests used:
[1] = ATG_CRE_CIS: Attagene CIS-FACTORIAL HepG2 Assay for human cAMP Responsive Element (CRE) binding protein 3 (AID 2282926); conditions: HepG2 CRE cis-reporter, Attagene multiplexed mRNA; actives raise or lower the signal
How it was run: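 Induced reporter mRNA from a CRE cis element, measured in HepG2 among many multiplexed units at 24 h. Detection used RT-PCR plus capillary electrophoresis of fluorescent fragments; DMSO served as negative control.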

[2] = target: CCAAT/enhancer-binding protein beta (Homo sapiens) (UniProt P17676); assay: ATG_C_EBP_CIS: Attagene CIS-FACTORIAL HepG2 Assay for human CCAAT/Enhancer Binding Protein (C/EBP) beta (AID 2282927); conditions: HepG2 Attagene cis-factorial transcription factor reporter; actives raise or lower the signal
How it was run: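 Chemical-treated HepG2 cells (24 h) bearing cis-regulated reporter constructs were processed for total RNA, then reverse transcription, PCR amplification, fluorescent primer extension and fragment analysis; gain- and loss-of-signal were fitted against DMSO.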

[3] = ATG_DR4_LXR_CIS: Attagene CIS-FACTORIAL HepG2 Assay for human Liver X Receptor (LXR), DR4 submotif (AID 2282929); conditions: HepG2 Attagene DR4 cis-reporter, mRNA transcription; actives raise or lower the signal
How it was run: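 HepG2 cells transiently transfected with cis-promoter-driven multiplexed reporter units (DR4 element) were dosed for 24 h. Reporter mRNA was quantified by RT-PCR, fluorescent primer extension, HpaI digestion and capillary electrophoresis; bidirectional fitting versus DMSO baseline.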

[4] = target: Aryl hydrocarbon receptor (Homo sapiens) (UniProt P35869); assay: ATG_Ahr_CIS: Attagene CIS-FACTORIAL HepG2 Assay for human Aryl Hydrocarbon Receptor (Ahr) (AID 2282930); conditions: HepG2 AhR cis-factorial reporter transcription; actives raise or lower the signal
How it was run: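 Following 24 h of chemical dosing, transfected HepG2 liver cells with cis-driven reporter units were lysed for RNA; reporter mRNA was quantified via RT-PCR and capillary electrophoresis, and responses fitted bidirectionally from DMSO.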

[5] = ATG_AP_1_CIS: Attagene CIS-FACTORIAL HepG2 Assay for human Activator Protein 1 (AP-1) (AID 2282931); conditions: HepG2 Attagene cis-factorial AP-1 reporter mRNA; actives raise or lower the signal
How it was run: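 HepG2 cells transiently transfected with cis-element-driven multiplex reporter units; 24 h compound exposure. Reporter mRNA quantified by RT-PCR, FAM-labelled fragments resolved by capillary electrophoresis; bidirectional fit versus DMSO baseline.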

[6] = ATG_AP_2_CIS: Attagene CIS-FACTORIAL HepG2 Assay for human Activator Protein 2 (AP-2) (AID 2282932); conditions: HepG2 AP-2 cis-reporter, Attagene transcription factor profiling; actives raise or lower the signal
How it was run: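 Assay in transfected HepG2 with promoter-regulated reporters, 24 h incubation after dosing. Signal is reporter mRNA fluorescence (RT-PCR, capillary electrophoresis), analysed for both increases and decreases relative to DMSO controls.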

[7] = ATG_BRE_CIS: Attagene CIS-FACTORIAL HepG2 Assay for human Bone Morphogenetic Protein (BMP) Response Element (BRE) (AID 2282933); conditions: HepG2 BMP response element reporter, Attagene transcription factor profiling; actives raise or lower the signal
How it was run: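 HepG2 cells transiently transfected with CIS reporter units (endogenous TF activity, BMP response element), dosed 24 h. Reporter mRNA quantified by RT-PCR, fluorescent labelling and capillary electrophoresis; bidirectional fit vs DMSO baseline.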

[8] = target: Retinoic acid receptor alpha (Homo sapiens) (UniProt P10276); assay: ATG_DR5_RAR_CIS: Attagene CIS-FACTORIAL HepG2 Assay for human Retinoic Acid Receptor Alpha (RARE), DR5 submotif (AID 2282934); conditions: HepG2 Attagene cis-factorial RARE DR5 reporter, mRNA; actives raise or lower the signal;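 as to AC50: reporter responds to endogenous RAR alpha beta and gamma in HepG2 not RARA alone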
How it was run: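 Transfected HepG2 reporter cells are exposed to chemicals for 24 h. Then RNA is extracted and the DR5 element reporter transcript is measured by RT-PCR and capillary electrophoresis, with bidirectional curve fitting relative to DMSO.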

[9] = ATG_E_Box_CIS: Attagene CIS-FACTORIAL HepG2 Assay for human Enhancer Box (E-box) (AID 2282936); conditions: HepG2 E-box cis-reporter transcription, actives raise or lower the signal
How it was run: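 Measured 24 h post-dosing in HepG2 cells transfected with multiple cis-regulated reporter units, signal being reporter mRNA induction detected by fluorescent RT-PCR with capillary electrophoresis; gain or loss fitted against DMSO.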

[10] = ATG_M_61_CIS: Attagene CIS-FACTORIAL HepG2 Assay for M61 Transcription Factor (Internal Marker) (AID 2282937); conditions: HepG2 Attagene CIS-FACTORIAL M61 internal marker reporter; actives raise or lower the signal
How it was run: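 HepG2 cells transiently transfected with cis-element-driven multiple reporter transcription units, dosed for 24 h. Reporter mRNA measured by RT-PCR, 6-FAM primer-extension labelling, HpaI digestion and capillary electrophoresis; bidirectional fit versus DMSO baseline.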

[11] = ATG_EGR_CIS: Attagene CIS-FACTORIAL HepG2 Assay for human Early Growth Response 1 (EGR1) (AID 2282938); conditions: HepG2 Attagene CIS-FACTORIAL EGR reporter mRNA; actives raise or lower the signal
How it was run: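 HepG2 cells transiently transfected with cis-promoter-driven multiplexed reporter transcription units; reporter mRNA measured 24 h after compound dosing by RT-PCR, 6-FAM primer extension, HpaI digestion and capillary electrophoresis. Bidirectional fit versus DMSO baseline.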

[12] = ATG_M_19_CIS: Attagene CIS-FACTORIAL HepG2 Assay for M19 Transcription Factor (Internal Marker) (AID 2282939); conditions: HepG2 Attagene CIS-FACTORIAL M19 internal marker reporter; actives raise or lower the signal
How it was run: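 HepG2 cells transiently transfected with cis-regulated multiplexed reporter units, dosed 24 h. Reporter mRNA quantified by RT-PCR and capillary electrophoresis; internal background marker fitted bidirectionally versus DMSO.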

[13] = ATG_Ets_CIS: Attagene CIS-FACTORIAL HepG2 Assay for human Erythroblast Transformation Specific (ETS) (AID 2282941); conditions: HepG2 ETS cis-reporter transcription, actives raise or lower the signal
How it was run: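 Cis-regulated reporter mRNA induction in HepG2 (transient transfection), 24 h exposure, RT-PCR plus capillary electrophoresis detection; DMSO serves as negative control and baseline.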

[14] = target: Hepatocyte nuclear factor 3-beta (Homo sapiens) (UniProt Q9Y261); assay: ATG_FoxA2_CIS: Attagene CIS-FACTORIAL HepG2 Assay for human Forkhead box A2 (FOXA2) (AID 2282942); conditions: HepG2 cis-reporter transcription factor activity, 24 h; actives raise or lower the signal
How it was run: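 HepG2 cells transiently transfected with multiple cis-regulated reporter transcription units, dosed for 24 h. Reporter mRNA measured by RT-PCR, 6-FAM labelling, HpaI digestion and capillary electrophoresis; bidirectional fitting against DMSO baseline.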

[15] = ATG_FoxO_CIS: Attagene CIS-FACTORIAL HepG2 Assay for human Forkhead box O (FoxO) (AID 2282943); conditions: HepG2 Attagene cis-reporter, FoxO element, mRNA; actives raise or lower the signal
How it was run: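 24 h chemical exposure, HepG2 with transient cis-MRTU transfection. RNA extraction, oligo(dT) RT, reporter-specific PCR, primer-extension labelling, HpaI digestion, CE fragment analysis; bidirectional fit, DMSO baseline.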

[16] = ATG_GATA_CIS: Attagene CIS-FACTORIAL HepG2 Assay for human GATA Binding Protein (AID 2282944); conditions: HepG2 GATA cis-element reporter, Attagene multiplex mRNA; actives raise or lower the signal
How it was run: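 HepG2 cells transiently transfected with multiplexed cis-element reporter units measure endogenous GATA activity; after 24 h compound exposure, reporter mRNA quantified by RT-PCR and capillary electrophoresis. Changes fitted in both directions vs DMSO.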

[17] = ATG_GLI_CIS: Attagene CIS-FACTORIAL HepG2 Assay for human Zinc Finger Protein GLI1 (AID 2282945); conditions: HepG2, Attagene cis-factorial reporter mRNA, GLI element; actives raise or lower the signal
How it was run: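 HepG2 cells transiently transfected with cis-promoter multiplexed reporter units report endogenous transcription factor activity. After 24 h chemical exposure, reporter mRNA was quantified by RT-PCR, 6-FAM labelling, HpaI digestion and capillary electrophoresis, with bidirectional fitting against DMSO.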

[18] = target: Transcription factor E2F1 (Homo sapiens) (UniProt Q01094); assay: ATG_E2F_CIS: Attagene CIS-FACTORIAL HepG2 Assay for human E2F Transcription Factor 1 (AID 2282935); conditions: HepG2 Attagene cis-reporter, E2F reporter RNA transcripts; actives raise or lower the signal
How it was run: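 In this cis-factorial format, endogenous factor activity drives transfected reporters in HepG2; transcripts collected at 24 h are quantified by fluorescence after RT-PCR and capillary separation.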

Measured: AC50

Chain of Retinoic acid receptor alpha (Homo sapiens) (P10276 whole entry, looked up): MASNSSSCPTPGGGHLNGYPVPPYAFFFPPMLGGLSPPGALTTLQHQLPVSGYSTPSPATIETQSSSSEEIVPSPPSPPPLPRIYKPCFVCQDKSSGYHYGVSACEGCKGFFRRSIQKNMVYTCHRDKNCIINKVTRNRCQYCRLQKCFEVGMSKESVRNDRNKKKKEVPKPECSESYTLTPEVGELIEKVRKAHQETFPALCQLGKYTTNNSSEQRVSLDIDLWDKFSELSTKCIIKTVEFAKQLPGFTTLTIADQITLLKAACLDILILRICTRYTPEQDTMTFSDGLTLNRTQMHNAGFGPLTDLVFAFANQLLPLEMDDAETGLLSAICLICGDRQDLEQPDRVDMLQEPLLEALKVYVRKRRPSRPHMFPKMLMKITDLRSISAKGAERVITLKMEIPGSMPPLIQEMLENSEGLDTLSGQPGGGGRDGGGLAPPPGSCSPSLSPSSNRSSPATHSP
Chain of Hepatocyte nuclear factor 3-beta (Homo sapiens) (Q9Y261 whole entry, looked up): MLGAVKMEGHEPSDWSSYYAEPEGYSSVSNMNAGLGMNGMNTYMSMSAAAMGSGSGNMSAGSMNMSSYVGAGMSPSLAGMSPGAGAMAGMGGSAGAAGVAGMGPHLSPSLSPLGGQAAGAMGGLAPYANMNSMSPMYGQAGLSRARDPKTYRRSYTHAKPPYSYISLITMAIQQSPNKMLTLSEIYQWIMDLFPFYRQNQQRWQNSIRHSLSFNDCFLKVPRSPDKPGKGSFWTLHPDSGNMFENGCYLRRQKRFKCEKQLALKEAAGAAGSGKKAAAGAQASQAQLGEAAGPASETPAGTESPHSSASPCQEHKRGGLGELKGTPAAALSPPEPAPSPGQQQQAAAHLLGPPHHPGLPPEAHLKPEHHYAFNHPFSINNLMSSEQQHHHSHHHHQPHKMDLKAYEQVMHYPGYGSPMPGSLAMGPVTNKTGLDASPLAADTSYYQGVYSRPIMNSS
Chain of Transcription factor E2F1 (Homo sapiens) (Q01094 whole entry, looked up): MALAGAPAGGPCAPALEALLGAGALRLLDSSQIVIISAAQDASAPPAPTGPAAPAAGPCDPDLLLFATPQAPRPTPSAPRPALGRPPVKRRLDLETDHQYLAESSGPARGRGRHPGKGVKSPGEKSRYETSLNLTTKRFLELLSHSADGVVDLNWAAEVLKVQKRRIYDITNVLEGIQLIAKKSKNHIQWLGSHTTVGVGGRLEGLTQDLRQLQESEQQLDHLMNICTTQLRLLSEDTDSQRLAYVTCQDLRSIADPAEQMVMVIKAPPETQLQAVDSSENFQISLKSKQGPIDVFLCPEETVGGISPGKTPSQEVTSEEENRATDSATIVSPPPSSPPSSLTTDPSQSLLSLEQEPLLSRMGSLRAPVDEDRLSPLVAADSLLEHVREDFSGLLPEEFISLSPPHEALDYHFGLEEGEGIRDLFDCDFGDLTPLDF
Chain of Aryl hydrocarbon receptor (Homo sapiens) (P35869 whole entry, looked up): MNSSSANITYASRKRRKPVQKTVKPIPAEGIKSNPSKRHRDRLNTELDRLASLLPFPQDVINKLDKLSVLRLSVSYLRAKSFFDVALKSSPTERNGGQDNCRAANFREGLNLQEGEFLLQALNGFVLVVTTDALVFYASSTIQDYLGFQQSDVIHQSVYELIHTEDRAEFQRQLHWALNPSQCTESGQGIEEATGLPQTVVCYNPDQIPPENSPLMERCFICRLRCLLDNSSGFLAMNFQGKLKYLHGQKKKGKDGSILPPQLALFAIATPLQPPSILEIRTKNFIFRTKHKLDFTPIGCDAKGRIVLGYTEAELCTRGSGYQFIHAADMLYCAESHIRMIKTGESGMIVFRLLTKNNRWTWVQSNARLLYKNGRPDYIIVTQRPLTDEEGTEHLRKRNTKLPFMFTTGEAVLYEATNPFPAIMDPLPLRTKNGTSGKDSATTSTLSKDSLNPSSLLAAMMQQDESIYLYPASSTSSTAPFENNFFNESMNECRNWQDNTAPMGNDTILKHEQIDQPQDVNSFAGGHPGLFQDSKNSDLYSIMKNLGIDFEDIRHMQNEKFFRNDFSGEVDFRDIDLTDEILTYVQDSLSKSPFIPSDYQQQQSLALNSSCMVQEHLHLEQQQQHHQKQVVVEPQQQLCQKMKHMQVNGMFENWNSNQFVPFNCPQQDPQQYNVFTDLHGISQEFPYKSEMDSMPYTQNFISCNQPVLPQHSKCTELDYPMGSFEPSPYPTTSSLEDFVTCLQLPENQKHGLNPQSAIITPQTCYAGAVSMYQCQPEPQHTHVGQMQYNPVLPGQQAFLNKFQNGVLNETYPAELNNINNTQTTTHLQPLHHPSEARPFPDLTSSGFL
Chain of CCAAT/enhancer-binding protein beta (Homo sapiens) (P17676 whole entry, looked up, the tested form may be a part): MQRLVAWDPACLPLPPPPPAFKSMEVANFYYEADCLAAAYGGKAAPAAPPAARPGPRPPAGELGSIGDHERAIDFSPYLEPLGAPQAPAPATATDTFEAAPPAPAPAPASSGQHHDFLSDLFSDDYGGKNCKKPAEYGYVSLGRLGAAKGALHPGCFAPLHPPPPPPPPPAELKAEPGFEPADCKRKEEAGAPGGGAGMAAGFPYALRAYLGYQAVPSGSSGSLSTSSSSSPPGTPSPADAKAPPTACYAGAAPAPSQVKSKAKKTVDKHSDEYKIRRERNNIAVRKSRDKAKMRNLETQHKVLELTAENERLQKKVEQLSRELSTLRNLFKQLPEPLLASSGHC

CCCC(=O)OCCc1ccccc1
inactive: [1] | [2] | [3] | [4] | [5] | [6] | [7] | [8] | [9] | [10] | [11] | [12] | [13] | [14] | [15] | [16] | [17]

Cc1c(Cl)cccc1[N+](=O)[O-]
inactive: [1] | [2] | [3] | [4] | [5] | [6] | [7] | [8] | [18] | [9] | [10] | [11] | [12] | [13] | [14] | [15] | [16] | [17]

Nc1ccc2c(O)cc(S(=O)(=O)O)cc2c1
active: [4] 25.9 µM
inactive: [1] | [2] | [3] | [5] | [6] | [7] | [8] | [18] | [9] | [12] | [13] | [14] | [15] | [16] | [17]

C=Cc1ccncc1
inactive: [1] | [3] | [4] | [5] | [6] | [7] | [18] | [12] | [14] | [17]
active: [2] 26.2 µM | [8] 27 µM | [9] 46.1 µM | [11] 37.1 µM | [13] 57.3 µM | [15] 43.4 µM | [16] 22.7 µM

C=C1C[C@]23C[C@@]1(O)CC[C@H]2[C@@]12C=C[C@H](O)[C@@](C)(C(=O)O1)[C@H]2[C@@H]3C(=O)O
inactive: [1] | [2] | [3] | [4] | [5] | [6] | [8] | [18] | [9] | [11] | [13] | [14] | [15] | [16] | [17]

C=C(C)C(=O)OCC(CC)(COC(=O)C(=C)C)COC(=O)C(=C)C
inactive: [1] | [2] | [3] | [4] | [5] | [6] | [7] | [8] | [18] | [9] | [10] | [11] | [12] | [13] | [14] | [15] | [16] | [17]

CC1=CC[C@@]23C[C@@H]1C(C)(C)[C@@H]2CC[C@H]3C
active: [3] 165 µM
inactive: [1] | [2] | [4] | [5] | [6] | [7] | [8] | [18] | [9] | [10] | [12] | [13] | [14] | [16] | [17]

COc1cc([C@@H]2c3cc4c(cc3[C@@H](O[C@@H]3O[C@@H]5CO[C@@H](C)O[C@H]5[C@H](O)[C@H]3O)[C@H]3COC(=O)[C@H]23)OCO4)cc(OC)c1O
inactive: [1] | [2] | [3] | [4] | [5] | [6] | [7] | [8] | [18] | [9] | [10] | [11] | [12] | [13] | [14] | [15] | [16] | [17]
